According to PubChem BioAssay (NCI):
This is part of a sample that, as a whole, favours compounds with a hit. Of some 83,000 tested, about 20% had one in any assay.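 Activity criterion: percent growth below 10, measured after cells in 96-well plates were exposed to a single compound concentration for 48 hours.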 Values without a mark were called inactive. Calls of active or inactive are those of the source.

system: CCRF-CEM leukemia; experiment: NCI-60 one-dose screen, 48 h (100 = growth as untreated, 0 = no growth, -100 = all killed); settings: 10 µM
Method: Growth inhibition of the CCRF-CEM human tumor cell line is measured as a screen for anti-cancer activity. Cells are grown in 96 well plates and exposed to the test compound for 48 hours. Compounds are tested at a single concentration, which is 10^-5 M for most compounds. The reported endpoint is percent growth (GI% or GIPRCNT), where numbers from 0 - 100% represent growth inhibition, and numbers from -100% - 0 represent cell death. For example, a value of 40 represents 60% growth inhibition. A value of 0 means no net growth occurred over the course of the experiment. A value of -40 indicates 40% of cells at the beginning of the experiment died by the end of the experiment. A value of -100 means all cells are dead at the end of the experiment.
NCI-60 Human Tumor Cell Lines Screen was performed using the standard one-dose NCI protocol, which is described in more detail at https://dtp.cancer.gov/discovery_development/nci-60/default.htm.
Compounds with GIPRCNT values below 10 were considered active. Activity score was based on GIPRCNT using the following formula: […]
Score is 0 for GIPRCNT values of 100 or above, 50 for GIPRCNT values of 0, and 100 for GIPRCNT values of -100.

Cc1cc(Nc2ccc(Cl)cc2)nc(NCCCNc2ccnc3cc(Cl)ccc23)n1 was tested. Which growth did it give?
The growth was -22.7% (active).

With COc1cc(C(=O)N2CCN(c3ccccc3OC)CC2)c(N)cc1OCCCN1CCN(c2ccccc2OC)CC1 as the compound, how does the growth read?
The growth was 4.33% (active).

For COc1ccc(C2CC(c3ccc(N(C)C)cc3)=NN2c2ccc(S(N)(=O)=O)cc2)cc1 (stereo not given), which growth is on record?
Its growth is 49.4%.

How did the growth turn out when COc1ccc2c(c1)[n+]([O-])c(C#N)c(NC(=O)c1ccco1)[n+]2[O-] was run?
The growth was 220%.

C#Cc1ccc(-n2c(/C=C/c3cc(OC)cc(OC)c3)nc3ncccc3c2=O)cc1 was tested. Which growth did it give?
The growth was 69%.

CC1(C)OC2=C(CC1Br)C(=O)C(=O)c1ccccc12 (stereo not given) was tested. Which growth did it give?
The growth was -23.1% (active).

How did the growth turn out when Nc1c(C(=O)Nc2ccccc2Cl)sc2nc3c(cc12)C(=O)CCC3 was run?
Its growth is 19.4%.

Which growth does the source give for CCCCOC(=O)Oc1ccc(C(=O)Oc2ccc(OCC)cc2)cc1 here?
The growth was 8.77% (active).

How did the growth turn out when CCCCN(CCCC)c1cc(C(=O)CCCCCN)c2ccccc2n1 was run?
The growth was -70.4% (active).

With COc1cc2nc(Nc3cccc(NC(C)=O)c3)nc(N)c2cc1OC as the compound, how does the growth read?
Its growth is -71.1% (active).

Which growth does the source give for O=[N+]([O-])c1ccc(Oc2cc(Cl)c(Cl)cc2Cl)c(C(F)(F)F)c1 here?
Its growth is 93.5%.

How did the growth turn out when Cc1cccc2c(NCCN(C)C)c3cccc(C(=O)NCCN(C)C)c3nc12 was run?
Its growth is 3.77% (active).

For CN(C)N=Nc1nn(C(=O)Nc2ccc(Cc3ccccc3)cc2)c2ccccc12, which growth is on record?
The growth was 64.8%.

How did the growth turn out when Cc1cccc(Cl)c1NC(=O)c1ccc2nc(NC(=O)NC3CCN(C)CC3)sc2c1 was run?
The growth was 83%.

For COc1ccc2c(c1)nc(N)c1c3cccnc3cn21, which growth is on record?
Its growth is 22.7%.

COc1ccc2c(c1)N(CCO)C1=C(C(=O)OC1)C2c1ccccc1 (stereo not given) was tested. Which growth did it give?
Its growth is 20%.

Cc1ccc2oc3nc(C)c(C(=O)NCc4ccccc4)cc3c(=O)c2c1 was tested. Which growth did it give?
The growth was 76.4%.

For O=C1OCC2=C1C(c1cccc(Cl)c1)c1cc3c(cc1N2CCO)OCCO3 (stereo not given), which growth is on record?
The growth was 6.58% (active).

How did the growth turn out when COc1ccc2c(c1)C(=O)c1c-2c(OCCN(C)C)nc2ccccc12 was run?
Its growth is 20.9%.

O=C(CCCCC[P+](c1ccccc1)(c1ccccc1)c1ccccc1)NC(COC(=O)C(Cl)Cl)(COC(=O)C(Cl)Cl)COC(=O)C(Cl)Cl was tested. Which growth did it give?
Its growth is 88.7%.

How did the growth turn out when CNc1ncc(-c2ccc(C(F)(F)F)cc2)c(NC2CCCCCC2)n1 was run?
The growth was 70.2%.

For O=C1Nc2ccc(Cl)cc2/C1=C\c1c(-c2ccc(Cl)cc2)nc2sc(C3CC3)nn12, which growth is on record?
The growth was 93.6%.

O=C1OCC2=C1C(c1cccc(Cl)c1)c1cc3c(cc1N2CCO)OCO3 (stereo not given) was tested. Which growth did it give?
Its growth is 9.39% (active).

Which growth does the source give for Cc1cs/c(=N\NC(=O)c2cc(-c3cc4ccccc4o3)nn2-c2ccccc2)n1-c1ccccc1 here?
Its growth is 75.7%.

For COc1cc2cc3c(nc2cc1OC)CCN3Cc1ccc(NC(=O)Nc2cc(C(F)(F)F)cc(C(F)(F)F)c2)cc1, which growth is on record?
The growth was 51.7%.

For CC(=O)c1cc(Br)ccc1O, which growth is on record?
The growth was 103%.

Which growth does the source give for CSc1nn(-c2ccccc2)c2ncnc(Oc3ccc(C)cc3)c12 here?
The growth was 90.5%.

How did the growth turn out when N#Cc1ncc(-c2ccc(C(F)(F)F)cc2)c(NCc2cc(C(F)(F)F)cc(C(F)(F)F)c2)n1 was run?
The growth was 10.5%.

For COc1ccc(OC)c2c1C(=O)CC2C (stereo not given), which growth is on record?
The growth was 101%.

With CC1(C)Cc2c(sc3ncn4nc(-c5ccc(O)cc5)nc4c23)CO1 as the compound, how does the growth read?
Its growth is 70.5%.

For N=C(N)c1ccc(-c2ccc(-c3cccs3)s2)s1, which growth is on record?
Its growth is -52.3% (active).

How did the growth turn out when Cc1ccc(S(=O)(=O)OCCN(CCOS(=O)(=O)c2ccc(C)cc2)c2c[nH]c(=O)[nH]c2=O)cc1 was run?
The growth was 101%.

How did the growth turn out when COc1ccc(-c2nc3sccn3c2-c2nc3c([nH]2)C(=O)c2ccccc2C3=O)cc1 was run?
Its growth is 79.9%.

Which growth does the source give for C/C(=N\Nc1nc2ccccc2s1)c1ccncn1 here?
Its growth is 5.95% (active).

For CC(=O)N(C)c1ccc(Nc2ccc(Nc3ccc(N(C)C(C)=O)cc3)c3c2C(=O)c2ccccc2C3=O)cc1, which growth is on record?
The growth was 55.7%.

With COc1ccc2c(c1OC)O/C(=C\c1ncc([N+](=O)[O-])n1C)C2=O as the compound, how does the growth read?
The growth was 4.93% (active).

For Cc1ccc(N=Nc2c(N)nc(N)[nH]c2=O)cc1C, which growth is on record?
The growth was 95.2%.

Which growth does the source give for Clc1ccc2c(NCCCNc3nccc(Nc4ccc(Br)cc4)n3)ccnc2c1 here?
The growth was -24.5% (active).

With CN(CCc1ccccn1)c1ccccc1 as the compound, how does the growth read?
The growth was -0.411% (active).

With O=C(Nc1cccc(-n2cc(-c3ccncc3)c(-c3cc(O)cc(Cl)c3)n2)c1)c1ccc(N2CCOCC2)c(C(F)(F)F)c1 as the compound, how does the growth read?
Its growth is 13.1%.
